Assay results from PubChem BioAssay AID651955 (The Scripps Research Institute Molecular Screening Center, 2012).
Out of some 2,400 compounds screened, about 40 (2%) were called active. No stated cut-off is given here; in the data, active means activation above about 37%; inactive means the rest. The list is a sample of the results.

Target: Trace amine-associated receptor 1 (Homo sapiens) (UniProt Q96RJ0)
Assay: TAAR1 activation by candidate antagonists – cell-based, fluorescence, counter-screen for TAAR1 antagonist project (AID 651955);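 further: CHO cells stably expressing TAAR1 with calcium dye readout; 0% = DMSO vehicle and 100% = full agonist response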
Conditions: hTAAR1 cell line, agonist mode, at 3 µM, hits give high values

Chain of Trace amine-associated receptor 1 (Homo sapiens) (Q96RJ0 whole entry, looked up): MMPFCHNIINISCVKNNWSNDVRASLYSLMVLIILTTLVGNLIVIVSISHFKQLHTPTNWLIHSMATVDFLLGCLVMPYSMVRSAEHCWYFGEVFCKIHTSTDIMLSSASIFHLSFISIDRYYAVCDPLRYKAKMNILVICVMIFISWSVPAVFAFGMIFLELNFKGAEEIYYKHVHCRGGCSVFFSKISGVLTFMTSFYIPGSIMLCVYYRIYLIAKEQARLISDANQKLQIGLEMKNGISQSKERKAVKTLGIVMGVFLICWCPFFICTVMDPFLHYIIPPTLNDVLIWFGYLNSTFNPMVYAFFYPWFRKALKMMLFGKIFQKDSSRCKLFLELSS

SMILES | activation
CC(C)Oc1cc(F)ccc1-c1cc(C(=O)Nc2ccc(F)cc2)[nH]n1 | 2.53% (inactive)
COc1ccc(S(=O)(=O)N2CCCC(C(=O)Nc3ccc(NC(=O)c4ccccn4)cc3)C2)cc1 (configuration not stated) | 11% (inactive)
Cc1cc(Br)ccc1NC(=O)c1cnc(N2CCN(c3ccccn3)CC2)c2ccccc12 | 5.88% (inactive)
COc1ccc(-c2cc(C(=O)N(C)Cc3ccccc3)c3ccccc3n2)cc1 | 1.41% (inactive)
O=C(COC(=O)CCCSc1nc2ccccc2[nH]1)Nc1ccc(Oc2ccccc2)cc1 | 9.65% (inactive)
O=C(NCCN1CCOCC1)c1ccccc1N1C(=O)[C@@H]2Cc3c([nH]c4ccccc34)C(c3cccc(Cl)c3)N2C1=O (some centres not stated) | 5.75% (inactive)
COC(=O)C1=C(C)N(Cc2ccc(F)cc2)C(=S)NC1c1cccc(Cl)c1 (configuration not stated) | 3.48% (inactive)
O=C(N/N=C/c1ccc(Cl)c(Cl)c1)c1ccc2nc[nH]c2c1 | 13.9% (inactive)
COc1ccc(-c2cc(C(=O)N(C)Cc3ccc(OC)c(OC)c3OC)c3ccccc3n2)cc1OC | 8.62% (inactive)
CC(=O)c1ccccc1OCc1ccc(C(=O)c2ccccc2)cc1 | 6.46% (inactive)
COc1cc(/C=C2/C(=O)ON=C2C)ccc1OCc1ccccc1F | 18.6% (inactive)
Fc1ccc(/C=N/Nc2nc(-c3cccnc3)nc3ccccc23)cc1 | 3.24% (inactive)
COc1ccc(C(=O)Oc2ccc(-c3nnco3)cc2)cc1S(=O)(=O)N1CCOCC1 | 11% (inactive)
O=C(NCCN1CCOCC1)c1ccc(/C=C2\Sc3ccccc3N(Cc3ccc(F)cc3)C2=O)cc1 | 12.4% (inactive)
COc1ccc(CC(=O)Nc2c(C(N)=O)oc3ccccc23)cc1 | 6.71% (inactive)
COC(=O)c1sccc1NC(=O)c1cc(OC)c(OC)c(OC)c1 | 6.39% (inactive)
Cc1onc(-c2c(F)cccc2Cl)c1C(=O)Nc1cccc(S(=O)(=O)N2CCCCC2)c1 | 7.98% (inactive)
Oc1ccccc1N1CCN(c2ncnc3sc(-c4ccccc4)cc23)CC1 | 2.9% (inactive)
CCC(=O)Oc1cccc(C(=O)Nc2ccc(-c3nnc(-c4ccco4)o3)cc2)c1 | 3.83% (inactive)
CCOc1ccc(N2CC(C(=O)N/N=C/c3sccc3C)CC2=O)cc1 (configuration not stated) | 3.12% (inactive)
C/C(=N\Nc1ncc(Cl)cc1Cl)c1ccc(S(=O)(=O)NCc2ccco2)cc1 | -4.54% (inactive)

SMILES | activation
C=CCn1c(SCc2cccc(F)c2)nc2cc(C(=O)N3CCC(C(N)=O)CC3)ccc2c1=O | 9% (inactive)
COC(=O)Cc1nnn2c1[C@H](C)[C@H](c1ccccc1[N+](=O)[O-])OCC2 | 1.8% (inactive)
COc1ccc(-c2nn(-c3ccccc3)cc2C(=O)Nc2nccs2)cc1OC | 7.13% (inactive)
CC(=O)n1cc([C@H]2C=C(C(=O)N3CCOCC3)O[C@@H](OCc3ccc(CO)cc3)C2)c2ccccc21 | 9.37% (inactive)
CN(c1ccccc1)S(=O)(=O)c1cc(C(=O)Nc2nc3ccccc3[nH]2)ccc1Cl | 4.12% (inactive)
Cc1ccc(C)c(N2CCN(C(=O)CCCCCn3c(=S)[nH]c4ccc(N5CCOCC5)cc4c3=O)CC2)c1 | 6.46% (inactive)
CC(C)(C)OC(=O)NCCCCCNC(=O)c1nc[nH]c1C(=O)NCc1ccccc1 | 7.66% (inactive)
O=S(=O)(c1cccs1)N1CCCc2nc(-c3ccc(Br)cc3)ccc21 | 0.43% (inactive)
COc1cc2ccccc2cc1C(=O)Nc1ccc(NC(=O)c2cccs2)cc1 | 7.6% (inactive)
Cc1ccc(NC(=O)c2ccc(CSc3ncnc4nc[nH]c34)cc2)c(C)c1 | 3.79% (inactive)
COc1ccc(NC(=O)C2CCCN(S(=O)(=O)c3cccc4cccnc34)C2)cc1OC (configuration not stated) | 5.06% (inactive)
COc1ccc2[nH]c(=O)c(CN(Cc3cccnc3)S(=O)(=O)c3ccccc3F)cc2c1 | 12.6% (inactive)
O=C(NCCN1C(=O)S/C(=C\c2cccnc2)C1=O)c1ccc(S(=O)(=O)N2CCCC2)cc1 | 6.63% (inactive)
C=CCc1cc(S(=O)(=O)c2ccc(O)c(CC=C)c2)ccc1O | 9.65% (inactive)
COc1ccc(CN(C)C(=O)c2cc(-c3ccc(C)cc3C)nc3ccccc23)c(OC)c1OC | 12.2% (inactive)
Cc1cccc(NC(=O)c2nc[nH]c2C(=O)NCC(=O)OCc2ccccc2)c1 | 3.94% (inactive)
O=C(COC(=O)c1ccccc1SCC(=O)N1CCCC1)Nc1ccccc1OC(F)F | 7.54% (inactive)
CCNS(=O)(=O)c1ccc(CCC(=O)N2CCN(c3cc(Cl)ccc3C)CC2)cc1 | 17.4% (inactive)
CCN1CCc2c(C#N)c(NCc3ccccc3)nc(NCCO)c2C1 | 8.1% (inactive)
COC(=O)[C@@]1(Sc2ccc(C)cc2)CC(=O)N(c2cccc(SC)c2)[C@@H]1c1ccccc1 | 9.64% (inactive)
COc1ccc(Cl)cc1NC(=O)CCS(=O)(=O)c1cc2c(cc1C)NC(=O)CO2 | 7.53% (inactive)

SMILES | activation
COc1ccc(NC(=O)c2cc(-c3ccc(C)o3)nc3ccccc23)cc1 | 6.61% (inactive)
COc1ccc(N(CC(=O)N/N=C/c2cccs2)S(=O)(=O)c2ccc(OC)c(OC)c2)cc1 | 11.5% (inactive)
Cc1cccc(C)c1NC(=O)CNC(=O)C1CCCC1 | 6.49% (inactive)
O=C(CCc1ccccc1)Nc1cccc(-c2nnc(-c3ccco3)o2)c1 | 7.95% (inactive)
COc1ccc(CCNC(=O)C(=O)NCC2OCCN2S(=O)(=O)c2ccc(OC)c(C)c2)cc1 (configuration not stated) | 5.42% (inactive)
C[C@H](NC(=O)c1nc[nH]c1C(=O)NCC(=O)OC(C)(C)C)C(=O)OCc1ccccc1 | 11.1% (inactive)
CSCCC(NC(=O)COc1ccccc1)C(=O)OCC(=O)c1cc2ccccc2o1 (configuration not stated) | 3.28% (inactive)
O=S1(=O)c2c(cccc2N2CCCCC2)O[C@H](COCc2ccccc2)CN1C1CC1 | 0.58% (inactive)
O=C(COC(=O)c1c2c(nc3ccccc13)CCCC2)c1ccc(Br)s1 | 0.2% (inactive)
Cc1ccc(-n2c(C)cc(/C=N\NC(=O)CC(=O)NC(C)C)c2C)cc1 | 16.1% (inactive)
CCc1ccc2c(c1)NC(=O)C2(C)Cc1ccc(OC(F)(F)F)cc1 (configuration not stated) | 25.6% (inactive)
COc1ccc(C2=NOC(Cn3nc(C(=O)NCc4ccc5c(c4)OCO5)cc3-c3ccccc3)C2)cc1 (configuration not stated) | 6.17% (inactive)
C=CCC[C@H](Cc1ccc(F)cc1)C(=O)OC[C@H](C)NC(=O)[C@H](CC=C)CC(=O)N(CCO)Cc1ccccc1 | 6.83% (inactive)
O=C(O)c1ccc(NC(=O)c2cn(-c3ccccc3)nc2-c2ccc(Cl)cc2)cc1 | -1.05% (inactive)
CC(=O)N1CCN(C(=O)c2cc(-c3ccc(Cl)s3)nc3ccccc23)CC1 | 13% (inactive)
O=C(NCc1ccc2c(c1)OCO2)c1c(-c2ccsc2)sc2ccccc12 | -1.93% (inactive)
COC(=O)Cc1nnn2c1[C@H](C)[C@H](c1ccccc1Br)OCC2 | 7.69% (inactive)
Cc1nn(-c2ccccc2)c(C)c1NC(=O)COC(=O)c1cc(Cl)ccc1O | 10.5% (inactive)
COc1ccc(/C=C/C(=O)Nc2ccc(C34CC5CC(CC(O)(C5)C3)C4)cc2)cc1OC | 11.1% (inactive)
O=C1c2ccccc2C(=O)N1CCC#Cc1ccc2cc(C3(O)CCCCC3)oc(=O)c2c1 | 10.5% (inactive)
Cn1c2ccccc2c(=O)c2c(=O)n(Cc3ccco3)c(COc3ccccc3)nc21 | 39.4% (active)

SMILES | activation
CC(=O)Nc1ccc(NC(=O)COC(=O)C2CCC(C(C)(C)C)CC2)cc1 (configuration not stated) | 23.7% (inactive)
O=C(OCC(=O)N(CCc1ccccc1)Cc1ccccc1)c1ccccc1[N+](=O)[O-] | 7.56% (inactive)
Cc1cc(C(C)(C)C)oc1C(=O)N(CC(=O)NC1CCCC1)Cc1ccc(Cl)cc1 | 34.2% (inactive)
Cc1cccc(NC(=O)c2ccc(COc3ccccc3[N+](=O)[O-])o2)n1 | 1.12% (inactive)
COc1ccc(CCNC2=C(Cl)C(=O)N(Cc3ccccc3)C2=O)cc1OC | 7.18% (inactive)
CC(C)N(Cc1ccccc1)C(=O)COC(=O)c1ccccc1SCC(=O)N1CCCC1 | 10.5% (inactive)
O=C(CN1CCCSc2ccccc21)N1CCN(S(=O)(=O)c2cccc(F)c2)CC1 | 6.06% (inactive)
CNC(=O)c1ccsc1NC(=O)c1ccc(S(=O)(=O)N2CCc3ccccc32)cc1 | 6.5% (inactive)
CSc1ncnc2c1ncn2CC(=O)C1CCC2C3CCC4=CC(=O)CCC4(C)C3CCC12C (configuration not stated) | 15.2% (inactive)
CC(=O)OCCN(CCCn1c(-c2ccncc2)nc2ccccc21)c1nc(-c2ccc(C)cc2)cs1 | 2.91% (inactive)
CC/C(=N/Nc1ccccc1)c1cnnc(SC)n1 | -4.06% (inactive)
CSCCC(NC(=O)COc1ccccc1)C(=O)OCCOc1ccc(Br)cc1 (configuration not stated) | 4.8% (inactive)
O=C(Oc1ccc(-c2nnco2)cc1)c1ccc(F)c(S(=O)(=O)N2CCOCC2)c1 | 14.6% (inactive)
COc1ccc(-c2cc(C(=O)N(C)CC(=O)Nc3ccccc3Cl)c3ccccc3n2)cc1OC | 6.79% (inactive)
COc1ccc(C(=O)Nc2ccccc2C(=O)N/N=C/c2ccc(O)c(OC)c2)cc1 | 8.37% (inactive)
C[C@@H]1CN([C@@H](C)CO)S(=O)(=O)c2ccc(C#Cc3cccc(F)c3)cc2O[C@H]1CN(C)S(=O)(=O)c1cn(C)cn1 | 9.74% (inactive)
CCOC(=O)C1C(c2ccc(OC)c(OC)c2)c2c([nH][nH]c2=O)CC1(C)O (configuration not stated) | 3.71% (inactive)
Cc1ccccc1NC(=O)Cc1nc(COC(=O)C(C)(C)Oc2ccc(Cl)cc2)cs1 | 10.5% (inactive)
C=CCC[C@@H](Cc1ccc(F)cc1)C(=O)O[C@H](CNC(=O)[C@H](CC=C)CC(=O)N(CCO)Cc1ccccc1)c1ccccc1 | 2.53% (inactive)
